Results taken from PubChem BioAssay (EPA / NIEHS).
Several values for one entry are separate records, joined by “and”; a condition that tells them apart may be missing. Equal values may be shown once. Records with an inconclusive call do not appear. More than one record can exist for a structure, and the calls need not agree. Activity calls are given as the source filed them. Rule for the calls: active = hit-call score of the fitted dose curve at least 0.9, where 1 is the maximum; inconclusive = response in the unintended direction; inactive = score below 0.9.

Key:
[1] = TOX21_p53_BLA_p3_viability: Viability Assessment in the Tox21 HCT-116 p53 Agonism Beta-lactamase Assay, Phase 3 (AID 2283593);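 note: cells exposed to compound for 16 h before reading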
Procedure, shortened: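 Cellular ATP was quantified by CellTiter-Glo luminescence, read after 30 min at room temperature. Beforehand, HCT116 cells (4000/well) received compound 5 h post-seeding, 217-fold diluted from DMSO, then incubated 16 h at 37C.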

[2] = biological target: Cellular tumor antigen p53 (Homo sapiens) (UniProt P04637); assay: TOX21_p53_BLA_p3_ratio: Tox21 HCT-116 p53 Agonism Beta-lactamase Assay, Ratio, Phase 3 (AID 2283596)
Procedure, shortened: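 Cells were seeded at 4000/well, rested 5 h at 37C, then dosed with DMSO compound solutions (217-fold dilution) for 16 h. CCF4-AM substrate was loaded for 2 h at room temperature, and the 460/530 nm emission ratio was fitted for gain of signal versus DMSO.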

[3] = TOX21_p53_BLA_p4_viability: Viability Assessment in the Tox21 HCT-116 p53 Agonism Beta-lactamase Assay, Phase 4 (AID 2283597);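 note: hits lower the luminescence signal meaning cytotoxicity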
Procedure, shortened: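 Cytotoxicity was inferred from loss of CellTiter-Glo luminescence. HCT116 cells had been dosed with compounds after 5 h plating, incubated 16 h at 37C and 5% CO2, and exposed to the CCF4-AM substrate for 2 h.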

[4] = biological target: Cellular tumor antigen p53 (Homo sapiens) (UniProt P04637); assay: TOX21_p53_BLA_p5_ratio: Tox21 HCT-116 p53 Agonism Beta-lactamase Assay, Ratio, Phase 5 (AID 2283599)
Procedure, shortened: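 Beta-lactamase reporter ratio (blue 460 nm over green 530 nm, 405 nm excitation) after 2 h CCF4-AM loading, in HCT-116 cells exposed 16 h at 37 C to compounds pinned at 217-fold dilution. Increases relative to DMSO baseline scored.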

[5] = TOX21_p53_BLA_p5_viability: Viability Assessment in the Tox21 HCT-116 p53 Agonism Beta-lactamase Assay, Phase 5 (AID 2283600)
Procedure, shortened: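 Luciferase-coupled ATP quantitation of cells treated for 16 h (37C, 5% CO2) with test chemicals delivered in DMSO via a 217-fold dilution; 4000 cells/well; reagent incubated 30 min at room temperature before luminescence reading.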

[6] = biological target: Cellular tumor antigen p53 (Homo sapiens) (UniProt P04637); assay: TOX21_p53_BLA_p4_ratio: Tox21 HCT-116 p53 Agonism Beta-lactamase Assay, Ratio, Phase 4 (AID 2283601)
Procedure, shortened: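 Signal is the blue/green (460nm/530nm) ratio of cleaved versus uncleaved CCF4-AM substrate, read after 2 h substrate loading. Cells were HCT116 carrying the p53-responsive beta-lactamase reporter, dosed 16 h at 37C, 5% CO2; CellTiter-Glo measured in parallel.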

[7] = Tanguay_ZF_120hpf_YSE_legacy: (Legacy) Oregon State University Tanguay Lab 120 Hour Post-fertilization zebrafish Assay for Yolk Sac Edema (AID 2283634)
Procedure, shortened: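 Tropical 5D wild-type embryos, dechorionated with pronase at 4 hpf, were exposed singly from 6 hpf to 120 hpf under static, sealed, dark conditions at 28C with 0.64% DMSO final. Yolk sac edema was scored present/absent by brightfield microscopy.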

[8] = Tanguay_ZF_120hpf_AXIS_legacy: (Legacy) Oregon State University Tanguay Lab 120 Hour Post-fertilization zebrafish Assay for Body Axis Malformation (AID 2283635)
Procedure, shortened: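 Tropical 5D wild-type zebrafish embryos, dechorionated with pronase at 4 hpf, were placed singly in wells at 6 hpf and exposed statically to test chemical (0.64% DMSO final) at 28C until 120 hpf, then scored by brightfield for body axis defects.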

[9] = Tanguay_ZF_120hpf_EYE_legacy: (Legacy) Oregon State University Tanguay Lab 120 Hour Post-fertilization zebrafish Assay for Eye Malformation (AID 2283636);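 note: binary presence or absence of eye malformation scored by brightfield in 120 hpf larvae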
Procedure, shortened: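 Binary brightfield scoring of eye defects at 120 hpf after static exposure from 6 hpf of single pronase-dechorionated wild-type embryos (28C, 0.64% DMSO). Non-mortality endpoints omitted where embryos died; fit vs DMSO.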

[10] = Tanguay_ZF_120hpf_SNOU_legacy: (Legacy) Oregon State University Tanguay Lab 120 Hour Post-fertilization zebrafish Assay for Snout Malformation (AID 2283637)
Procedure, shortened: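 Binary snout-malformation call at 120 hpf in wild-type 5D embryos, chorion removed by pronase, under static exposure from 6 hpf at 28C (0.64% DMSO). Embryos dying by 24 or 120 hpf excluded.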

[11] = Tanguay_ZF_120hpf_JAW_legacy: (Legacy) Oregon State University Tanguay Lab 120 Hour Post-fertilization zebrafish Assay for Jaw Malformation (AID 2283638)
Procedure, shortened: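 Tropical 5D wild-type embryos, dechorionated with pronase at 4 hpf, were placed singly per well at 6 hpf and statically exposed at 28C until 120 hpf (0.64% DMSO final). Jaw malformation scored as present/absent by brightfield microscopy at 120 hpf, analyzed relative to DMSO.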

[12] = Tanguay_ZF_120hpf_PE_legacy: (Legacy) Oregon State University Tanguay Lab 120 Hour Post-fertilization zebrafish Assay for Pericardial Edema (AID 2283640)
Procedure, shortened: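 Tropical 5D wild-type zebrafish embryos were exposed statically to 120 hpf at 28C, sealed and foil-covered, in 0.64% DMSO final. Pericardial edema was scored present/absent by brightfield microscopy; dead embryos were not scored.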

[13] = Tanguay_ZF_120hpf_PFIN_legacy: (Legacy) Oregon State University Tanguay Lab 120 Hour Post-fertilization zebrafish Assay for Pectoral Fin Malformation (AID 2283648);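 note: each larva judged yes or no for fin defect by brightfield with dead larvae skipped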
Procedure, shortened: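 Pectoral fin malformation was recorded as a binary endpoint at 120 hpf in wild-type Tropical 5D larvae, which had been dechorionated and exposed statically from 6 hpf at 28C in 0.64% DMSO. Dead embryos were excluded.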

[14] = Tanguay_ZF_120hpf_PIG_legacy: (Legacy) Oregon State University Tanguay Lab 120 Hour Post-fertilization zebrafish Assay for Pigmentation Malformation (AID 2283650)
Procedure, shortened: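 Pigment malformation recorded as a binary call at 120 hpf in zebrafish (Tropical 5D) exposed singly from 6 hpf after pronase dechorionation. Static, sealed, 28C exposure, 0.64% DMSO; mortality excludes scoring; positive-direction fit against DMSO.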

[15] = Tanguay_ZF_120hpf_TRUN_legacy: (Legacy) Oregon State University Tanguay Lab 120 Hour Post-fertilization zebrafish Assay for Truncated Body (AID 2283655)
Procedure, shortened: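 Tropical 5D wild-type embryos, dechorionated with pronase at 4 hpf, were placed singly in wells at 6 hpf and statically exposed at 28C until 120 hpf, final DMSO 0.64%. Truncated body was scored present/absent by brightfield microscopy.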

Measured: AC50

Chain of Cellular tumor antigen p53 (Homo sapiens) (P04637 whole entry, looked up): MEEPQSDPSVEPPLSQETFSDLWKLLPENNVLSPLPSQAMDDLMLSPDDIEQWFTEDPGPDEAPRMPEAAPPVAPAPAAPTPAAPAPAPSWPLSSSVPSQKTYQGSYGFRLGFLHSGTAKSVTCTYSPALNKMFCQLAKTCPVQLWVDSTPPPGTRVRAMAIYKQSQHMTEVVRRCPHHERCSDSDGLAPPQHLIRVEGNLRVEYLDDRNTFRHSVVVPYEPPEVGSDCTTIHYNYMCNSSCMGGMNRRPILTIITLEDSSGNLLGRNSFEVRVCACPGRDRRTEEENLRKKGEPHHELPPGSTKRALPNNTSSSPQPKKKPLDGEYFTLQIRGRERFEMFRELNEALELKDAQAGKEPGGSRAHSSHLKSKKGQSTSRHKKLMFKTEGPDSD

Oc1ccc(Cc2ccccc2O)cc1
inactive: [1] | [2] | [3] | [4]

CCCCc1oc2ccccc2c1C(=O)c1cc(I)c(OCCN(CC)CC)c(I)c1
active: [1] 32.3 µM and 51.8 µM | [3] 31.3 µM and 50.9 µM and 23 µM | [6] 64.9 µM
inactive: [1] | [2] | [4] | [5] | [6] | [7] | [8] | [9] | [10] | [11] | [12] | [13] | [14] | [15]

Cc1cc(C(C)(C)C)c(O)c(C(C)(C)C)c1
inactive: [1] | [2] | [3] | [4] | [5] | [6]

CCCCCCc1ccc(N)cc1
inactive: [1] | [2] | [3] | [4] | [5] | [6]

O=C(c1cc(O)c(O)c(O)c1)c1ccc(O)c(O)c1O
inactive: [1] | [3] | [5]
active: [2] 60.9 µM and 84.5 µM | [4] 86.8 µM and 74.6 µM | [6] 79.2 µM and 49.9 µM

O=c1cc(-c2ccccc2)oc2ccc3ccccc3c12
inactive: [1] | [2] | [3] | [4] | [5] | [6]

Nc1cc(Cl)c(-c2cc(Cl)c(N)cc2Cl)cc1Cl
active: [1] 70.8 µM and 63.8 µM | [2] 86.4 µM and 84.5 µM | [3] 40.7 µM and 29.6 µM | [4] 85.2 µM and 85.6 µM | [5] 71.8 µM and 61.9 µM | [6] 81.8 µM and 57.1 µM

NNc1nc(-c2ccc([N+](=O)[O-])cc2)cs1
active: [2] 55.7 µM | [3] 46.1 µM | [4] 39.6 µM | [6] 43.5 µM
inactive: [1] | [5]

CCCCCCOC(=O)c1ccc(O)cc1
inactive: [1] | [2] | [5]
active: [2] 86 µM | [3] 43.2 µM and 64.2 µM | [4] 70.6 µM and 76.8 µM | [6] 67.3 µM and 80 µM

Cc1ccccc1C(OCCN(C)C)c1ccccc1 (stereo not given)
inactive: [1] | [2] | [3]

COc1ccccc1NC(=O)c1cc2ccccc2cc1O
inactive: [1] | [2] | [3] | [4] | [5]
active: [6] 36.1 µM

C=CC(=O)OCC(CO)(COCC(COC(=O)C=C)(COC(=O)C=C)COC(=O)C=C)COC(=O)C=C
inactive: [2]
active: [1] 3.91 µM | [3] 3.32 µM | [4] 82.5 µM | [5] 2.74 µM | [6] 65 µM

Oc1c(Cl)cc(Cl)cc1Sc1cc(Cl)cc(Cl)c1O
inactive: [1] | [5]
active: [1] 73.1 µM and 36.2 µM and 1.49 µM | [5] 82 µM and 85.7 µM

CCCCCCCCCCCC(=O)NCCCN(C)C
active: [1] 47.3 µM | [2] 87.2 µM | [3] 29 µM | [4] 86 µM | [5] 65.7 µM | [6] 59.8 µM

O=C(Nc1cccc([N+](=O)[O-])c1)c1cc2ccccc2cc1O
inactive: [1] | [5]
active: [2] 1.1 µM | [3] 16.6 µM | [4] 4.65 µM | [6] 11.6 µM

Cc1cc(=O)oc2cc(O)ccc12
inactive: [1] | [2] | [3] | [4] | [5] | [6]
active: [4] 65 µM and 38.4 µM | [6] 53.2 µM and 54.1 µM

CN(C)c1ccc(C(=C2C=CC(=[N+](C)C)C=C2)c2ccccc2)cc1
active: [1] 1.15 µM | [2] 15.1 µM | [3] 1.36 µM and 23 µM | [4] 19.2 µM | [6] 15.8 µM
inactive: [1] | [2] | [4] | [5] | [6]

C[C@]12CC[C@@H]3c4ccc(O)cc4CC[C@H]3[C@@H]1C[C@@H](O)[C@@H]2O
inactive: [1] | [2] | [3] | [4] | [5] | [6]

Oc1c(Cl)ccc(Cl)c1Cl
inactive: [1] | [2] | [3] | [4] | [5] | [6]

CCCCCCCCCCCCCCCCCC[N+](C)(C)Cc1ccccc1
inactive: [4]
active: [1] 24.4 µM | [2] 60.6 µM | [3] 38.1 µM | [5] 15 µM | [6] 69.6 µM

CC1=CC(=O)c2ccccc2C1=O
inactive: [3] | [4] | [5] | [6]
active: [1] 35.7 µM and 36.7 µM | [2] 29.7 µM and 41.4 µM | [3] 72.7 µM | [4] 40.7 µM | [5] 37.9 µM
